From PubChem BioAssay (NCI) come the findings set out here.

Compounds without any hit were thinned out: in the full panel of roughly 83,000, 20% have a hit.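 96-well plates, one dose, 48 hours. Percent growth reported; active if below 10.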 Unmarked numbers belong to inactive results. Activity calls are given as the source filed them.

Test systems include HCT-15 colon; HT29 colon; SNB-75 CNS; SNB-19 CNS; U251 CNS; PC-3 prostate; SK-MEL-5 melanoma; UACC-62 melanoma; LOX IMVI melanoma; SK-MEL-28 melanoma; SK-MEL-2 melanoma; EKVX NSCLC; SN12C renal; UO-31 renal; ACHN renal; CAKI-1 renal; A498 renal; CCRF-CEM leukemia; MOLT-4 leukemia; TK-10 renal.
Assay in all cases: NCI-60 one-dose screen, 48 h (100 = growth as untreated, 0 = no growth, -100 = all killed)
What all share (conditions): 10 µM unless noted

On to `CC1(C)N=C(N)N=C(N)N1c1cccc(CN)c1`, for which the growth in the assay on HCT-15 colon was 97.8%; with HT29 colon, 95.7%; in the assay with SNB-75 CNS, 73.6%; in the assay with SNB-19 CNS, 100%; with U251 CNS, 98.9%; with PC-3 prostate, 87.3%. Moreover, the growth in the assay with SK-MEL-5 melanoma was 109%; with UACC-62 melanoma, 95.9%; with LOX IMVI melanoma, 89.2%; in the assay with SK-MEL-28 melanoma, 106%; in the assay with SK-MEL-2 melanoma, 99.8%; with EKVX NSCLC it was 83.9%. Further, the growth with SN12C renal was 91.3%; with UO-31 renal it was 66.8%; in the assay on ACHN renal, 100%; in the assay with CAKI-1 renal, 89.2%; in the assay with A498 renal, 98%; in the assay on CCRF-CEM leukemia, 96.5%. Also, in the assay on MOLT-4 leukemia, the growth was 95.1%.
Turning to `O=[N+]([O-])c1ccc2[nH]cc(-c3c4ccsc4cc4[nH]c5ccc([N+](=O)[O-])cc5c34)c2c1`, the growth is 11.3% in the assay on HCT-15 colon; -14.5% (active) in the assay on HT29 colon; -24.3% (active) in the assay with SNB-75 CNS; 13.4% with SNB-19 CNS; 6.49% (active) with U251 CNS; 9.2% (active) in the assay on PC-3 prostate. The growth was -7.86% (active) in the assay on SK-MEL-5 melanoma; 14.5% in the assay on UACC-62 melanoma; 0.522% (active) with LOX IMVI melanoma; 27.1% with SK-MEL-28 melanoma; 2.1% (active) in the assay on SK-MEL-2 melanoma; 29% in the assay on EKVX NSCLC. In addition, the growth was 21.7% in the assay on SN12C renal; 22.9% in the assay with UO-31 renal; 24.5% in the assay with ACHN renal; 26.2% with CAKI-1 renal; -16.6% (active) in the assay on A498 renal; 7.42% (active) with CCRF-CEM leukemia. For the same compound, the growth in the assay with MOLT-4 leukemia was 5.22% (active).
In the case of `Cc1ccc(Nc2ccc(Nc3ccc(C)cc3S(=O)(=O)O)c3c2C(=O)c2ccccc2C3=O)c(S(=O)(=O)O)c1`, the growth was 103% in the assay on HCT-15 colon; 98.4% in the assay on HT29 colon; 85.3% with SNB-75 CNS; 108% in the assay on SNB-19 CNS; 107% in the assay with U251 CNS; 83% with PC-3 prostate. Moreover, the growth is 102% in the assay on SK-MEL-5 melanoma; 97.3% in the assay on UACC-62 melanoma; 102% in the assay with LOX IMVI melanoma; 107% in the assay on SK-MEL-28 melanoma; 101% with SK-MEL-2 melanoma; 91.5% with EKVX NSCLC. Further, the growth in the assay with SN12C renal was 98.5%; with UO-31 renal it was 78.4%; in the assay with TK-10 renal, 98.3%; with A498 renal, 119%; with CCRF-CEM leukemia it was 95.6%; with MOLT-4 leukemia it was 116%.
Turning to `COc1ccc(C2CC(c3cnccn3)=NN2)cc1OC` (stereo unspecified), the growth was 107% in the assay with HCT-15 colon; 84.9% in the assay with HT29 colon; 118% in the assay with SNB-75 CNS; 103% in the assay with SNB-19 CNS; 96.7% in the assay with U251 CNS; 92% with PC-3 prostate. For the same compound, the growth in the assay with SK-MEL-5 melanoma is 100%; with UACC-62 melanoma, 103%; in the assay on LOX IMVI melanoma, 104%; in the assay with SK-MEL-28 melanoma, 121%; in the assay on SK-MEL-2 melanoma, 79%; in the assay on EKVX NSCLC, 108%. The growth in the assay on SN12C renal is 104%; in the assay with UO-31 renal, 88.7%; in the assay on TK-10 renal it was 82.7%; in the assay with A498 renal it was 112%; in the assay on CCRF-CEM leukemia it was 75.2%; in the assay on MOLT-4 leukemia, 72%.
Turning to `O=C(NCCOCCOCCOCCNC(=O)c1cc2c(o1)C(=O)c1ccccc1C2=O)NC12CC3CC(CC(C3)C1)C2`, the growth with HCT-15 colon was -74.7% (active); in the assay on HT29 colon, 1.21% (active); in the assay with SNB-75 CNS it was -99.6% (active); in the assay on SNB-19 CNS it was -2.04% (active); in the assay with U251 CNS, -22% (active); with PC-3 prostate it was 12.1%. In addition, the growth in the assay on SK-MEL-5 melanoma was -97.7% (active); in the assay on UACC-62 melanoma it was -93.6% (active); in the assay on LOX IMVI melanoma it was -46.2% (active); in the assay on SK-MEL-28 melanoma, -40.8% (active); in the assay on SK-MEL-2 melanoma it was -17.9% (active); with EKVX NSCLC, -4.03% (active). Moreover, the growth in the assay on SN12C renal is -68.2% (active); with UO-31 renal, -59% (active); with ACHN renal it was 0.47% (active); with CAKI-1 renal, -5.41% (active); with CCRF-CEM leukemia it was 18.8%; with MOLT-4 leukemia, 12.1%.
Take `CCCCn1c(=O)[nH]c(N)c(C(c2ccc(F)cc2)c2c(N)[nH]c(=O)n(CCCC)c2=O)c1=O`: the growth in the assay on HCT-15 colon is 95.7%; in the assay with HT29 colon it was 66.4%; in the assay with SNB-75 CNS it was 62.2%; with SNB-19 CNS, 74%; in the assay on U251 CNS it was 65.3%; in the assay with PC-3 prostate it was 53.9%. Besides, the growth is 36.7% in the assay on SK-MEL-5 melanoma; 55.6% with UACC-62 melanoma; 58.9% with LOX IMVI melanoma; 74.7% in the assay with SK-MEL-28 melanoma; 58.6% in the assay on SK-MEL-2 melanoma; 69.3% in the assay with EKVX NSCLC. Besides, the growth in the assay with UO-31 renal is 103%; in the assay with TK-10 renal, 68.3%; in the assay on ACHN renal it was 92.7%; with CAKI-1 renal, 100%; in the assay on A498 renal it was 90.1%; with CCRF-CEM leukemia, 58%. Besides, the growth in the assay on MOLT-4 leukemia is 29.8%.
Take `CCOc1cc(N)ccc1C(=O)NCCCN(CC)CC`: the growth with HCT-15 colon was 106%; in the assay with HT29 colon, 102%; in the assay on SNB-75 CNS, 85%; in the assay on SNB-19 CNS it was 102%; in the assay with U251 CNS it was 104%; in the assay with PC-3 prostate it was 101%. Also, the growth in the assay on SK-MEL-5 melanoma is 100%; in the assay on UACC-62 melanoma, 95.5%; with LOX IMVI melanoma it was 100%; in the assay with SK-MEL-28 melanoma, 97.5%; in the assay on SK-MEL-2 melanoma it was 102%; in the assay with EKVX NSCLC it was 106%. Also, the growth in the assay with UO-31 renal is 75.8%; with TK-10 renal, 108%; in the assay on ACHN renal it was 94.6%; with CAKI-1 renal it was 95.2%; in the assay on A498 renal it was 66.5%; in the assay with CCRF-CEM leukemia it was -13.6% (active). In addition, in the assay with MOLT-4 leukemia, the growth is 26.3%.
Consider `COc1cc2c(cc1OC)-c1ccc3cc4c(cc3c1N(CCCN1CCCCC1)C2)OCO4`, for which the growth in the assay on HCT-15 colon is 47.5%; in the assay on HT29 colon, 25.4%; with SNB-75 CNS it was 51.3%; in the assay on SNB-19 CNS, 42.6%; in the assay with U251 CNS it was 42.1%; with PC-3 prostate, 29.3%. In addition, the growth in the assay on SK-MEL-5 melanoma was 44.9%; with UACC-62 melanoma, 59.2%; in the assay on LOX IMVI melanoma it was 32.5%; in the assay on SK-MEL-28 melanoma, 80.4%; in the assay with SK-MEL-2 melanoma, 68.8%; with EKVX NSCLC it was 69.4%. The growth in the assay with SN12C renal is 30.5%; in the assay on UO-31 renal, 37.6%; with TK-10 renal, 73.2%; in the assay with A498 renal it was 65%; in the assay with CCRF-CEM leukemia it was 19.6%; in the assay with MOLT-4 leukemia it was 6.01% (active).
With `N#C/C(=C\c1ccc2c(c1)OCO2)n1nnc2ccccc21`, the growth in the assay with HCT-15 colon was 9% (active); in the assay with HT29 colon it was 11.5%; in the assay on SNB-75 CNS it was -49.7% (active); in the assay on SNB-19 CNS, 19.8%; with U251 CNS it was 13%; in the assay with PC-3 prostate, 12.5%. For the same compound, the growth was 20.4% in the assay with SK-MEL-5 melanoma; 20% in the assay on UACC-62 melanoma; -11% (active) with LOX IMVI melanoma; 25.8% with SK-MEL-28 melanoma; 21.6% with SK-MEL-2 melanoma; 23% in the assay with EKVX NSCLC. For the same compound, the growth with SN12C renal was 14.1%; in the assay on UO-31 renal, 11.9%; in the assay on ACHN renal, 22.9%; with CAKI-1 renal, 17.7%; in the assay with CCRF-CEM leukemia, 18.3%; with MOLT-4 leukemia, 16.4%.
